Records with an inconclusive call do not appear. Unmarked numbers belong to inactive results. Calls of active or inactive are those of the source. The call rests on the fitted dose curve; in most records, active means well fitted cell-killing curve with a large enough effect; inconclusive means small, poorly fitted or top-dose-only effect, or effect the other way; inactive means no such curve, though single readings can be large or run the other way.
assay: Quantitative highthroughput screen to assess conditional lethalithy of SEM cells grown in Human Plasma-Like Medium with dialyzed fetal bovine serum (HPLM+ds) (AID 1963882); details: SEM B-ALL cells in HPLM+ds, CellTiter-Glo viability, 48 h; series mostly up to 45.8 µM; viability: at the top concentration
How it was run: (§1)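 Each medium arm—HPLM with 10% dialyzed FBS, or RPMI1640 with 5 mM glucose and 10% untreated or dialyzed FBS—was screened against an 11-point, 3-fold compound titration for 48 h at 37 °C, with CellTiter-Glo luminescence as endpoint.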
Further: nearly all actives have a fitted effect of over 35% in size.
Potency means the concentration at half of the fitted maximal effect.

SMILES	Potency	viability
CNC(=O)c1cc(COc2nnc(Nc3ccc(Cl)cc3)c3ccoc23)ccn1	16.6 µM (active)	
Cc1cc(CS(=O)(=O)c2ccccc2)cc(OCc2ccc(CN3CCC[C@H]3CO)cc2)c1	0.59 µM (active)	
COc1ccc(Nc2nccc(NCCO)n2)cc1		82.7%
C[C@H]1Oc2cc(cnc2N)-c2c(nn(C)c2C#N)CN(C)C(=O)c2ccc(F)cc21		91.7%
NC(=O)N1c2ccccc2CC(=O)c2ccccc21		95.9%
COC1=C(OC)C(=O)C(CC=C(C)CCC=C(C)CCC=C(C)CCC=C(C)CCC=C(C)CCC=C(C)CCC=C(C)CCC=C(C)CCC=C(C)CCC=C(C)C)=C(C)C1=O		102%
CON=C(C(=O)N[C@@H]1C(=O)N2C(C(=O)O)=C(Cn3ccc(=N)n3CCO)CS[C@H]12)c1csc(N)n1		106%
COC(=O)C1=C(C)NC(C)=C(C(=O)OC(C)C)C1c1cccc2nonc12 (stereo not drawn)		102%
Clc1cccc(-n2nnnc2NCc2ccccc2Oc2ccccn2)c1Cl		102%
CC[C@H](CO)Nc1nc(NCc2ccccc2)c2ncn(C(C)C)c2n1		74.1%
C1=CCOCc2cc(ccc2OCCN2CCCC2)Nc2nccc(n2)-c2cccc(c2)OCC1	3.32 µM (active)	
Fc1ccc(C(c2ccc(F)cc2)N2CCN(CC=Cc3ccccc3)CC2)cc1		90.7%
COc1ccc(CC2=NN3C([C@@H](CCc4ccccc4)[C@@H](C)O)=NC(C)C3C(=O)N2)cc1OC (stereo partly drawn)		109%
CCOC(=O)O[C@]1(C(=O)OCCl)CC[C@@H]2[C@H]3CCC4=CC(=O)C=C[C@]4(C)[C@@H]3[C@@H](O)C[C@@]21C		106%
CC(C)=CCCC(C)=CCCC(C)=CCCC(C)=CCCC(C)=CCCC(C)=CCCC(C)=CCCC(C)=CCCC(C)=CCO		120%
NC1CCC(Nc2nc(Nc3ccc(C(=O)N4CCCCC4)cc3)c3ncn(-c4cccc(F)c4)c3n2)CC1 (stereo not drawn)		107%
CC=CC1=C(C(=O)O)N2C(=O)[C@H](NC(=O)[C@H](N)c3ccc(O)cc3)[C@@H]2SC1		103%
COc1ccc2nc(S(=O)Cc3ncc(C)c(OC)c3C)[nH]c2c1 (stereo not drawn)		89.8%
CC1(C)[C@H](O[C@H]2O[C@H](C(=O)O)[C@@H](O)[C@H](O)[C@H]2O[C@@H]2O[C@H](C(=O)O)[C@@H](O)[C@H](O)[C@H]2O)CC[C@@]2(C)[C@H]1CC[C@]1(C)[C@H]2C(=O)C=C2[C@H]3C[C@@](C)(C(=O)O)CC[C@]3(C)CC[C@]21C		115%
COC(=O)[C@@H]1CC2=CC(=O)CC[C@]2(C)[C@@]23O[C@@H]2C[C@@]2(C)[C@H](CC[C@@]24CCC(=O)O4)[C@@H]13		108%
CCOc1cc2ncc(C#N)c(Nc3ccc(F)c(Cl)c3)c2cc1NC(=O)C=CCN(C)C	1.32 µM (active)	
O=C1C(CCC(O)c2ccc(F)cc2)C(c2ccc(O)cc2)N1c1ccc(F)cc1 (stereo not drawn)		92.6%
CS(=O)(=O)c1ccc(C(=O)Nc2ccc(Cl)c(-c3ccccn3)c2)c(Cl)c1		112%
O=c1c(-c2ccc(O)cc2)coc2cc(O[C@@H]3O[C@H](CO)[C@H](O)[C@H](O)[C@H]3O)ccc12	14.8 µM (active)	
Nc1ccc(S(=O)(=O)Nc2ccnn2-c2ccccc2)cc1		96.6%
CC(=Cc1ccccc1)C=C1SC(=S)N(CC(=O)O)C1=O		105%
COc1cc(NC(=O)c2ccc(-c3ccc(Cl)cc3)o2)cc(OC)c1		104%
CC(C)c1ccc(Cn2ccc3c4c(N)nc(NC5CC5)nc4ccc32)cc1	1.66 µM (active)	

assay: Quantitative highthroughput screen to assess conditional lethalithy of SEM cells grown in RPMI1640 with unreated serum (RPMI+s) (AID 1963883); details: SEM B-ALL cells, CellTiter-Glo viability, 48 h; series mostly up to 45.8 µM; viability: at the top concentration;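 on viability: 100% = DMSO wells and 0% = empty wells without cells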
How it was run: as §1

SMILES	Potency	viability
Cc1cc(CS(=O)(=O)c2ccccc2)cc(OCc2ccc(CN3CCC[C@H]3CO)cc2)c1	0.332 µM (active)	
COc1ccc(Nc2nccc(NCCO)n2)cc1		107%
C[C@H]1Oc2cc(cnc2N)-c2c(nn(C)c2C#N)CN(C)C(=O)c2ccc(F)cc21		57.4%
NC(=O)N1c2ccccc2CC(=O)c2ccccc21		101%
Cc1cncc2cccc(S(=O)(=O)N3CCCN(C(=O)CN)C[C@@H]3C)c12	5.26 µM (active)	
COC1=C(OC)C(=O)C(CC=C(C)CCC=C(C)CCC=C(C)CCC=C(C)CCC=C(C)CCC=C(C)CCC=C(C)CCC=C(C)CCC=C(C)CCC=C(C)C)=C(C)C1=O		103%
CON=C(C(=O)N[C@@H]1C(=O)N2C(C(=O)O)=C(Cn3ccc(=N)n3CCO)CS[C@H]12)c1csc(N)n1		98.9%
COC(=O)C1=C(C)NC(C)=C(C(=O)OC(C)C)C1c1cccc2nonc12 (stereo not drawn)		94.5%
C1=CCOCc2cc(ccc2OCCN2CCCC2)Nc2nccc(n2)-c2cccc(c2)OCC1	4.18 µM (active)	
Fc1ccc(C(c2ccc(F)cc2)N2CCN(CC=Cc3ccccc3)CC2)cc1		79.2%
COc1ccc(CC2=NN3C([C@@H](CCc4ccccc4)[C@@H](C)O)=NC(C)C3C(=O)N2)cc1OC (stereo partly drawn)		117%
COCCOc1ccc2c(c1)ncn2-c1ccc2cccc(N3CCC(N)CC3)c2n1	0.0935 µM (active)	
CCOC(=O)O[C@]1(C(=O)OCCl)CC[C@@H]2[C@H]3CCC4=CC(=O)C=C[C@]4(C)[C@@H]3[C@@H](O)C[C@@]21C		96.5%
NC1CCC(Nc2nc(Nc3ccc(C(=O)N4CCCCC4)cc3)c3ncn(-c4cccc(F)c4)c3n2)CC1 (stereo not drawn)		79.5%
CC=CC1=C(C(=O)O)N2C(=O)[C@H](NC(=O)[C@H](N)c3ccc(O)cc3)[C@@H]2SC1		98%
COc1ccc2nc(S(=O)Cc3ncc(C)c(OC)c3C)[nH]c2c1 (stereo not drawn)		72.9%
CC1(C)[C@H](O[C@H]2O[C@H](C(=O)O)[C@@H](O)[C@H](O)[C@H]2O[C@@H]2O[C@H](C(=O)O)[C@@H](O)[C@H](O)[C@H]2O)CC[C@@]2(C)[C@H]1CC[C@]1(C)[C@H]2C(=O)C=C2[C@H]3C[C@@](C)(C(=O)O)CC[C@]3(C)CC[C@]21C		107%
COC(=O)[C@@H]1CC2=CC(=O)CC[C@]2(C)[C@@]23O[C@@H]2C[C@@]2(C)[C@H](CC[C@@]24CCC(=O)O4)[C@@H]13		105%
CCOc1cc2ncc(C#N)c(Nc3ccc(F)c(Cl)c3)c2cc1NC(=O)C=CCN(C)C	0.418 µM (active)	
O=C1C(CCC(O)c2ccc(F)cc2)C(c2ccc(O)cc2)N1c1ccc(F)cc1 (stereo not drawn)		99.2%
Nc1ccc(S(=O)(=O)Nc2ccnn2-c2ccccc2)cc1		120%
Clc1ccc2c(N3CCN(CCCN4CCN(c5ccnc6cc(Cl)ccc56)CC4)CC3)ccnc2c1	7.24 µM (active)	
CC(=Cc1ccccc1)C=C1SC(=S)N(CC(=O)O)C1=O	5.9 µM (active)	
COc1cc(NC(=O)c2ccc(-c3ccc(Cl)cc3)o2)cc(OC)c1		97.9%
CC(C)c1ccc(Cn2ccc3c4c(N)nc(NC5CC5)nc4ccc32)cc1	3.72 µM (active)	

Reference: PubChem BioAssay (NCATS)
